What all share (test): NCI-60 one-dose screen, 48 h (100 = growth as untreated, 0 = no growth, -100 = all killed)
The subject of one test is SK-MEL-2 melanoma. The conditions noted are these: 10 µM unless noted.
Another test has as its system EKVX NSCLC. The conditions noted are these: 10 µM unless noted.
A further test relates to SN12C renal. The conditions noted are these: 10 µM unless noted.
In the next test the test system is UO-31 renal. The conditions noted are these: 10 µM unless noted.
In the next test the test system is TK-10 renal. The conditions noted are these: 10 µM unless noted.
The test system of the next test is ACHN renal. The conditions noted are these: 10 µM unless noted.
In the next test the test system is CAKI-1 renal. The conditions noted are these: 10 µM unless noted.
The subject of a further test is A498 renal. The conditions noted are these: 10 µM unless noted.
The subject of another test is CCRF-CEM leukemia. The conditions noted are these: 10 µM unless noted.
Another test concerns MOLT-4 leukemia. The conditions noted are these: 10 µM unless noted.
The subject of another test is SR leukemia. The conditions noted are these: 10 µM unless noted.
The subject of the next test is RPMI-8226 leukemia. The conditions noted are these: 10 µM unless noted.
The subject of a further test is OVCAR-8 ovarian. The conditions noted are these: 10 µM unless noted.
In a further test the test system is OVCAR-5 ovarian. The conditions noted are these: 10 µM unless noted.
The test system of a further test is OVCAR-4 ovarian. The conditions noted are these: 10 µM.
The subject of the next test is SK-OV-3 ovarian. The conditions noted are these: 10 µM unless noted.
A further test relates to IGROV1 ovarian. The conditions noted are these: 10 µM unless noted.
Another test concerns HS 578T breast. The conditions noted are these: 10 µM unless noted.
The subject of the next test is NCI/ADR-RES ovarian. The conditions noted are these: 10 µM unless noted.
A further test relates to OVCAR-3 ovarian. The conditions noted are these: 10 µM unless noted.

This is part of a sample that, as a whole, favours compounds with a hit. Of some 83,000 tested, about 20% had one in any assay.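 Testing used 96-well plates and a 48-hour single-concentration exposure. Example: -40 means 40% of the starting cells died.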 Values without a mark were called inactive. The source made the active and inactive calls. How the source made its calls: active means growth percent below 10; inactive means the rest.

In the case of `Brc1ccc(-c2nnc3c4[nH]ccc4ncn23)cc1`, the growth with SK-MEL-2 melanoma is 92.2%; in the test with EKVX NSCLC, 77.5%; in the test on SN12C renal, 90.5%; in the test on UO-31 renal, 58.6%; with TK-10 renal, 89.4%; in the test on ACHN renal, 78.7%. The growth in the test with CAKI-1 renal is 87.3%; in the test with A498 renal, 70.6%; with CCRF-CEM leukemia, 97.3%; with MOLT-4 leukemia it was 77.2%; with SR leukemia, 82.1%; with RPMI-8226 leukemia it was 84.4%. In addition, the growth in the test with OVCAR-8 ovarian is 95.3%; in the test with OVCAR-5 ovarian it was 113%; in the test on OVCAR-4 ovarian, 91.1%; in the test on SK-OV-3 ovarian, 93.2%; in the test with IGROV1 ovarian, 69.6%; in the test with HS 578T breast, 93.6%.

`CCCCCCCCCCCCCCCCCCNC(=S)N/N=C/c1ccc(OC)c(OC)c1`: the growth was 111% with SK-MEL-2 melanoma; 92.9% in the test with EKVX NSCLC; 93.4% with SN12C renal; 77.1% with UO-31 renal; 104% in the test on TK-10 renal; 102% with ACHN renal. Besides, the growth in the test with CAKI-1 renal was 93.9%; with A498 renal, 82.4%; in the test with CCRF-CEM leukemia, 91.7%; in the test on MOLT-4 leukemia, 100%; with SR leukemia it was 81.2%; in the test on RPMI-8226 leukemia it was 89.7%. The growth in the test with OVCAR-8 ovarian was 101%; with OVCAR-5 ovarian, 93.8%; in the test on OVCAR-4 ovarian, 98.5%; in the test on SK-OV-3 ovarian, 98.5%; in the test with IGROV1 ovarian, 94.2%; with HS 578T breast it was 100%. In addition, the growth with NCI/ADR-RES ovarian is 97.3%.

As to `CCn1cc(-c2ccnc(NCCNS(=O)(=O)c3ccc(Br)cc3)c2)c(-c2cccc(OC)c2)n1`, the growth was 90.8% in the test on SK-MEL-2 melanoma; 77% in the test with EKVX NSCLC; 77% in the test with SN12C renal; 45.6% in the test on UO-31 renal; 83.2% in the test with TK-10 renal; 82.6% in the test on ACHN renal. Also, the growth in the test with CAKI-1 renal was 66.1%; with A498 renal, 66.2%; in the test with CCRF-CEM leukemia, 43.2%; in the test with MOLT-4 leukemia it was 34.8%; in the test with SR leukemia, 42.2%; in the test with RPMI-8226 leukemia it was 25%. The growth in the test with OVCAR-8 ovarian was 63.5%; in the test with OVCAR-5 ovarian, 97.6%; in the test on OVCAR-4 ovarian it was 55.3%; in the test on SK-OV-3 ovarian, 76.6%; with IGROV1 ovarian, 60.8%; with HS 578T breast, 78.5%. For the same molecule, the growth in the test with NCI/ADR-RES ovarian was 73.9%.

As to `Cn1cc(-c2noc(-c3cn(C)c4ncccc34)n2)c2cc(Cl)ccc21`, the growth in the test on SK-MEL-2 melanoma was 97.3%; in the test on EKVX NSCLC it was 89.3%; in the test with SN12C renal it was 92.1%; in the test with UO-31 renal, 78.9%; with TK-10 renal, 89.5%; in the test with ACHN renal, 89.3%. Moreover, the growth with CAKI-1 renal was 86.6%; in the test on A498 renal it was 82.7%; in the test with CCRF-CEM leukemia, 99.8%; with MOLT-4 leukemia it was 96.1%; in the test on SR leukemia it was 82.2%; in the test with RPMI-8226 leukemia it was 96.6%. The growth with OVCAR-8 ovarian is 96%; with OVCAR-5 ovarian, 79.7%; in the test with OVCAR-4 ovarian it was 98.3%; with SK-OV-3 ovarian it was 89%; with IGROV1 ovarian, 99.8%; with HS 578T breast, 111%. For the same molecule, the growth with NCI/ADR-RES ovarian is 89.8%.

With `O=C(O)c1cc([N+](=O)[O-])ccc1Br`, the growth in the test with SK-MEL-2 melanoma is 107%; in the test with EKVX NSCLC it was 98.5%; in the test with SN12C renal, 101%; with UO-31 renal it was 86.3%; with TK-10 renal, 95.5%; in the test with ACHN renal, 94.2%. The growth was 97.6% in the test on CAKI-1 renal; 106% with A498 renal; 105% in the test with CCRF-CEM leukemia; 99.8% with MOLT-4 leukemia; 112% in the test with SR leukemia; 99% in the test on RPMI-8226 leukemia. The growth is 101% in the test on OVCAR-8 ovarian; 90.8% with OVCAR-5 ovarian; 99.2% with OVCAR-4 ovarian; 113% in the test with SK-OV-3 ovarian; 103% in the test with IGROV1 ovarian; 106% with HS 578T breast. The growth in the test with NCI/ADR-RES ovarian is 98.1%.

For the molecule `Cc1nc(-c2ccccc2)sc1CC#N`, the growth in the test with SK-MEL-2 melanoma was 112%; in the test on EKVX NSCLC, 101%; in the test on SN12C renal it was 103%; in the test with UO-31 renal, 106%; in the test with TK-10 renal it was 79.4%; in the test on ACHN renal it was 102%. Moreover, the growth was 97.6% in the test with CAKI-1 renal; 85.6% with A498 renal; 102% in the test with CCRF-CEM leukemia; 93.5% in the test with MOLT-4 leukemia; 91.6% in the test with SR leukemia; 109% in the test on RPMI-8226 leukemia. Besides, the growth in the test on OVCAR-8 ovarian was 108%; in the test with OVCAR-5 ovarian it was 105%; in the test on OVCAR-4 ovarian, 113%; with SK-OV-3 ovarian, 108%; in the test with IGROV1 ovarian, 102%; with OVCAR-3 ovarian, 116%. The growth in the test with NCI/ADR-RES ovarian was 109%.

Consider `Cc1cc(C)c(O)c(CNCCCCCCNCc2cc(C)cc(C)c2O)c1`, for which the growth with SK-MEL-2 melanoma is -61.8% (active); in the test on EKVX NSCLC it was 47.9%; in the test on SN12C renal, 29.8%; in the test on UO-31 renal, -60.3% (active); with TK-10 renal, -28% (active); with ACHN renal it was -42.3% (active). Moreover, the growth is 26.2% in the test on CAKI-1 renal; 21.4% in the test with A498 renal; -19.9% (active) in the test on CCRF-CEM leukemia; -28.1% (active) with MOLT-4 leukemia; -48.3% (active) with SR leukemia; -20.8% (active) in the test with RPMI-8226 leukemia. Besides, the growth in the test on OVCAR-8 ovarian was -12.4% (active); in the test with OVCAR-5 ovarian, 13.9%; in the test on OVCAR-4 ovarian, 46.1%; in the test with SK-OV-3 ovarian, 84.9%; with IGROV1 ovarian, 36.4%; in the test on OVCAR-3 ovarian, 22%. The growth in the test with NCI/ADR-RES ovarian was 8.8% (active).

On to `O=C1NC(=O)C(Cc2ccc(OCc3ccc(-c4cc(F)c(F)c(F)c4)cc3)cc2)S1` (stereo unspecified), for which the growth was 94.4% in the test on SK-MEL-2 melanoma; 80.9% with EKVX NSCLC; 80.1% with SN12C renal; 64.5% in the test on UO-31 renal; 100% in the test with TK-10 renal; 83.9% in the test with ACHN renal. Moreover, the growth was 53.9% in the test on CAKI-1 renal; 95.5% in the test with A498 renal; 80.4% in the test with CCRF-CEM leukemia; 76.8% in the test on MOLT-4 leukemia; 83.8% with SR leukemia; 69% in the test with RPMI-8226 leukemia. The growth in the test on OVCAR-8 ovarian was 90.2%; with OVCAR-5 ovarian, 93.4%; in the test on OVCAR-4 ovarian it was 68.7%; in the test with SK-OV-3 ovarian, 87.5%; in the test on IGROV1 ovarian, 69.3%; in the test with HS 578T breast, 83.5%. Moreover, in the test on NCI/ADR-RES ovarian, the growth is 82.1%.

(Values after PubChem BioAssay (NCI).)
